Experimental data: PubChem BioAssay AID1159580 (chemical genetic matrix, 2015)
“And” between values parts separate entries of the source, which are not always exact repeats. Equal values may be shown once. The whole screen tested about 5,500 compounds, of which about 2,000 (36%) were called active. Roughly 18% stayed inconclusive and do not appear here. Rule as the data show it: active = normalized growth mostly below about 0.91 (no sharp cut-off); inconclusive = no clear call, values can overlap the other calls; inactive = mostly above about 0.92. Some of the results follow.

Experiment: chemical genetic growth profiling, strain panel (AID 1159580);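 also: tested at 20 µM; growth read once vehicle control cultures reached saturation at 30 °C; 1 = growth at the plate median or of vehicle wells; lower values mean less growth of the strain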
Conditions: S. cerevisiae deletion strains, growth OD
[1] = locus YGR229C, strain SMI1, active compounds read low
[2] = locus YMR307W, strain GAS1, active compounds read low
[3] = locus YPL055C, strain LGE1, active compounds read low

Measured: normalized growth

Oc1ccc(Cn2cc[nH]c2=S)cc1
inactive: locus YAL040C, strain CLN3, active compounds read low 0.993 | locus YCL061C, strain MRC1 (second series), active compounds read low 1.01 | locus YDR363W, strain ESC2, active compounds read low 1 | locus YER002W, strain NOP16, active compounds read low 1.03 | [1] 0.986 | [2] 1 | locus YNL175C, strain NOP13, active compounds read low 1 | locus YNL224C, strain SQS1, active compounds read low 0.999 | [3] 1.01
active: locus YNL197C, strain WHI3, active compounds read low 0.477 | locus YOR083W, strain WHI5 (second series), active compounds read low 0.681

Cn1cc[nH]c1=S
inactive: locus YAL021C, strain ccr4, active compounds read low 0.981 | locus YAL026C, strain drs2, active compounds read low 0.99 | locus YAL030W, strain snc1, active compounds read low 0.99 | locus YBL061C, strain skt5, active compounds read low 0.99 | locus YBR009C, strain hhf1, active compounds read low 1.03 | locus YBR021W, strain FUR4, active compounds read low 0.991 | locus YBR023C, strain chs3, active compounds read low 0.98 | locus YBR171W, strain sec66, active compounds read low 0.99 | locus YBR229C, strain ROT2, active compounds read low 1.01 | locus YBR231C, strain swc5, active compounds read low 1 | locus YBR279W, strain paf1, active compounds read low 0.974 | locus YCL011C, strain gbp2, active compounds read low 0.967 | locus YCL016C, strain dcc1, active compounds read low 0.963 | locus YCL029C, strain bik1, active compounds read low 0.976 | locus YCL069W, strain vba3, active compounds read low 0.999 | locus YCR088W, strain abp1, active compounds read low 0.991 | locus YDL005C, strain med2, active compounds read low 0.963 | locus YDL035C, strain GPR1, active compounds read low 1.01 | locus YDL040C, strain nat1, active compounds read low 0.989 | locus YDL074C, strain BRE1, active compounds read low 1.02 | locus YDL101C, strain DUN1, active compounds read low 0.996 | locus YDL185W, strain tfp1, active compounds read low 0.935 | locus YDL192W, strain arf1, active compounds read low 0.971 | locus YDR001C, strain nth1, active compounds read low 0.989 | locus YDR069C, strain doa4, active compounds read low 1.01 | locus YDR101C, strain arx1, active compounds read low 1.02 | locus YDR137W, strain rgp1, active compounds read low 0.985 | locus YDR159W, strain sac3, active compounds read low 0.974 | locus YDR162C, strain NBP2, active compounds read low 1.01 | locus YDR195W, strain ref2 0.99 | locus YDR297W, strain sur2, active compounds read low 1.01 | locus YDR318W, strain mcm21, active compounds read low 0.968 | locus YDR334W, strain swr1, active compounds read low 0.973 | locus YDR335W, strain msn5, active compounds read low 1 | locus YDR388W, active compounds read low 0.991 | locus YDR392W, strain spt3, active compounds read low 0.887 | locus YDR502C, strain sam2, active compounds read low 0.993 | locus YEL003W, strain gim4, active compounds read low 1 | locus YEL037C, strain rad23, active compounds read low 0.98 | locus YEL061C, strain CIN8 (second series), active compounds read low 0.984 | locus YEL061C, strain CIN8, active compounds read low 0.985 | locus YER015W, strain faa2, active compounds read low 0.993 | locus YER016W, strain bim1, active compounds read low 0.978 | locus YER110C, active compounds read low 0.967 | locus YER111C, strain swi4, active compounds read low 0.967 | locus YER155C, strain BEM2 (second series), active compounds read low 0.976 | locus YER155C, strain BEM2, active compounds read low 1 | locus YER167W, strain BCK2, active compounds read low 1 | locus YFR010W, strain ubp6, active compounds read low 1.01 | locus YGL078C, strain dbp3, active compounds read low 0.956 | locus YGL086W, strain mad1, active compounds read low 1.01 | locus YGL167C, strain pmr1, active compounds read low 0.992 | locus YGL173C, strain kem1, active compounds read low 0.987 | locus YGL227W, strain vid30, active compounds read low 1.01 | locus YGL240W, strain doc1, active compounds read low 0.981 | locus YGL248W, strain PDE1, active compounds read low 1 | locus YGL253W, strain hxk2, active compounds read low 0.97 | locus YGR078C, strain PAC10, active compounds read low 1 | locus YGR135W, strain pre9, active compounds read low 0.938 | [1] 1.01 | locus YGR252W, strain gcn5, active compounds read low 0.958 | locus YHR013C, strain ard1, active compounds read low 0.949 | locus YHR027C, strain rpn1, active compounds read low 1 | locus YHR030C, strain SLT2, active compounds read low 0.997 and 1.04 | locus YHR079C, strain IRE1 (second series), active compounds read low 0.971 | locus YHR079C, strain IRE1, active compounds read low 1.04 | locus YHR094C, strain hxt1, active compounds read low 0.992 | locus YHR129C, strain ARP1, active compounds read low 1.01 | locus YHR142W, strain chs7, active compounds read low 0.981 | locus YHR200W, strain rpn10, active compounds read low 0.971 | locus YIL066C, strain RNR3, active compounds read low 1.01 | locus YIL073C, strain SPO22, active compounds read low 0.929 | locus YIL125W, strain kgd1, active compounds read low 0.986 | locus YIR030C, strain dcg1, active compounds read low 0.964 | locus YJL092W, strain hpr5, active compounds read low 1 | locus YJL095W, strain BCK1 (second series), active compounds read low 0.988 | locus YJL095W, strain BCK1, active compounds read low 0.991 and 1.03 | locus YJL115W, strain asf1, active compounds read low 0.988 | locus YJL129C, strain trk1, active compounds read low 0.963 | locus YJL134W, strain LCB3, active compounds read low 0.999 | locus YJL154C, strain vps35, active compounds read low 0.984 | locus YJL164C, strain tpk1, active compounds read low 1.02 | locus YJL166W, strain qcr8, active compounds read low 1.03 | locus YJL168C, strain set2, active compounds read low 0.984 | locus YJL187C, strain SWE1 (second series), active compounds read low 1 | locus YJR043C, strain POL32, active compounds read low 1.02 | locus YJR066W, strain TOR1, active compounds read low 0.991 | locus YJR075W, strain HOC1, active compounds read low 0.997 | locus YKL009W, strain mrt4, active compounds read low 0.966 | locus YKL068W, active compounds read low 0.987 | locus YKL085W, strain MDH1 (second series), active compounds read low 0.967 | locus YKL085W, strain MDH1, active compounds read low 0.967 | locus YKL160W, strain elf1, active compounds read low 0.952 | locus YKL190W, strain CNB1, active compounds read low 0.985 | locus YKR001C, strain vps1, active compounds read low 0.996 | locus YKR026C, strain gcn3, active compounds read low 0.985 | locus YKR091W, strain srl3, active compounds read low 0.983 | locus YLL001W, strain dnm1, active compounds read low 1 | locus YLL026W, active compounds read low 1 | locus YLL041C, strain sdh2, active compounds read low 1.01 | locus YLR027C, strain aat2, active compounds read low 0.991 | locus YLR039C, strain RIC1, active compounds read low 0.879 | locus YLR058C, strain SHM2, active compounds read low 1 | locus YLR102C, strain apc9, active compounds read low 0.972 | locus YLR113W, strain HOG1, active compounds read low 1.03 | locus YLR221C, strain rsa3, active compounds read low 1.04 | locus YLR258W, strain gsy2, active compounds read low 0.979 | locus YLR262C, strain YPT6 (second series), active compounds read low 1.06 | locus YLR262C, strain YPT6, active compounds read low 0.995 | locus YLR268W, strain sec22, active compounds read low 0.981 | locus YLR320W, strain mms22, active compounds read low 0.999 | locus YLR330W, strain CHS5, active compounds read low 0.995 | locus YLR342W, strain FKS1 (second series), active compounds read low 1.01 | locus YLR342W, strain FKS1, active compounds read low 0.97 | locus YLR357W, strain rsc2, active compounds read low 0.98 | locus YLR370C, strain arc18, active compounds read low 0.978 | locus YLR371W, strain rom2, active compounds read low 0.983 | locus YLR384C, strain iki3, active compounds read low 0.997 | locus YLR418C, strain cdc73, active compounds read low 0.965 | locus YML016C, strain PPZ1, active compounds read low 1.01 | locus YML032C, strain rad52, active compounds read low 0.994 | locus YML120C, strain ndi1, active compounds read low 1.01 | locus YML124C, strain tub3, active compounds read low 0.977 | locus YMR058W, strain fet3, active compounds read low 0.995 | locus YMR078C, strain ctf18, active compounds read low 0.96 | locus YMR125W, strain sto1, active compounds read low 0.973 | locus YMR129W, active compounds read low 1 | locus YMR205C, strain PFK2, active compounds read low 0.984 | locus YMR223W, strain ubp8, active compounds read low 0.952 | locus YMR231W, strain pep5, active compounds read low 0.981 | [2] 1.05 | locus YNL067W, strain RPL9B, active compounds read low 0.997 | locus YNL071W, strain lat1, active compounds read low 0.989 | locus YNL153C, strain GIM3, active compounds read low 1.01 | locus YNL183C, strain NPR1, active compounds read low 0.993 | locus YNL209W, strain ssb2, active compounds read low 0.979 | locus YNL233W, strain BNI4, active compounds read low 1 | locus YNL248C, strain rpa49, active compounds read low 0.965 | locus YNL250W, strain rad50, active compounds read low 0.964 | locus YNL271C, strain bni1, active compounds read low 0.97 | locus YNL298W, strain CLA4, active compounds read low 0.946 | locus YNL307C, strain MCK1, active compounds read low 0.982 | locus YNL322C, strain KRE1 (second series), active compounds read low 0.966 | locus YNR049C, strain mso1, active compounds read low 0.998 | locus YNR052C, strain pop2, active compounds read low 0.962 | locus YOL006C, strain TOP1, active compounds read low 0.987 | locus YOL012C, strain htz1 0.891 | locus YOL147C, strain pex11, active compounds read low 0.973 | locus YOR001W, strain rrp6, active compounds read low 1.03 | locus YOR061W, strain CKA2, active compounds read low 1 | locus YOR069W, strain VPS5, active compounds read low 1.01 | locus YOR070C, strain gyp1, active compounds read low 0.994 | locus YOR080W, strain dia2, active compounds read low 1 | locus YOR083W, strain WHI5, active compounds read low 0.922 | locus YOR106W, strain vam3, active compounds read low 0.977 | locus YOR136W, strain idh2, active compounds read low 0.987 | locus YOR144C, strain elg1, active compounds read low 0.986 | locus YOR184W, strain ser1, active compounds read low 0.974 | locus YOR231W, strain MKK1, active compounds read low 1.04 | locus YOR265W, strain rbl2, active compounds read low 0.997 | locus YOR270C, strain vph1, active compounds read low 1.07 | locus YOR290C, strain snf2, active compounds read low 0.955 | locus YOR316C, strain cot1, active compounds read low 0.974 | locus YPL051W, strain arl3, active compounds read low 0.98 | [3] 0.999 | locus YPL078C, strain atp4, active compounds read low 1 | locus YPL106C, strain sse1, active compounds read low 0.965 | locus YPL240C, strain hsp82, active compounds read low 1.02 | locus YPL241C, strain CIN2, active compounds read low 1 | locus YPL256C, strain CLN2, active compounds read low 1.06 | locus YPR119W, strain clb2, active compounds read low 0.968 | locus YPR141C, strain kar3, active compounds read low 0.977 | locus YPR163C, strain tif3, active compounds read low 0.976 | locus YPR167C, strain met16, active compounds read low 0.983 | strain wtn01, active compounds read low 0.97
